# Measured values: the supplement of paper PMC7366291
# Where a name gives a salt, the structure may show the parent alone. ± gives the standard deviation or the standard deviation of the averaged measurements.
# Legend:
# Settings in all cases: 25 µM; exposure: 24-48 hpf
# [1] = tested on: Danio rerio Tg(wt1b:EGFP) embryo, pronephros; experiment: glomerular separation, fold change vs DMSO control; higher = glomeruli further apart (abnormal)
# Method in brief: (§1)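 Every feature is expressed as a fold change relative to the averaged DMSO-treated embryos of the same day. The exposure ran from 24 to 48 hpf at 28.5°C, with dechorionated Tg(wt1b:EGFP) zebrafish embryos in HEPES-buffered E3 containing 0.003% PTU, 0.5% DMSO and 25 μM compound. Dorsal pronephros images taken in agarose-filled 96-well plates were reduced to maximum projections, on which 16 reference points were set by hand in Fiji for a macro to compute distances and angles. Values more than 2 SD from the feature mean were not used.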
# [2] = tested on: Danio rerio Tg(wt1b:EGFP) embryo, pronephros; experiment: glomerular width (mean of left and right), fold change vs DMSO control; higher = wider glomerulus
# Method in brief: as §1
# [3] = tested on: Danio rerio Tg(wt1b:EGFP) embryo, pronephros; experiment: fraction of imaged embryos annotated as normal kidney; higher = less nephrotoxic; extreme values may be limits of the assay
# Method in brief: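 The read-out is the proportion of embryos in each treatment manually annotated as normal-kidney. Exposure ran from 24 to 48 hpf at 28.5°C in 12-well plates, using dechorionated Tg(wt1b:EGFP) zebrafish embryos in 5 mM HEPES-buffered E3 with 0.003% PTU, 0.5% DMSO and 25 μM compound. For imaging, larvae were anaesthetised with tricaine, positioned dorsally in agarose-filled 96-well plates and captured by widefield fluorescence (470 nm, 10 z-slices), with scoring done on maximum projections.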
# [4] = tested on: Danio rerio Tg(wt1b:EGFP) embryo, pronephros; experiment: pronephric angle neck segment to proximal convoluted tubule (mean of left and right), fold change vs DMSO control; higher = larger pronephric angle
# Method in brief: as §1
Compound,glomerular separation [1],glomerular width [2],fraction of imaged embryos annotated as normal kidney [3],pronephric angle neck segment [4]
CC(C)(C)NCC(O)c1ccccc1Cl (stereo not given) [Tulobuterol],1.02 ± 0.37,0.9779 ± 0.007,0.917,1.01 ± 0.039
OC(c1ccccc1)(c1ccccc1)C1CCNCC1 [Azacyclonol],0.869 ± 0.25,0.9558 ± 0.0054,0.833,0.994 ± 0.029
CN(C)C(=O)Oc1cc(OC(=O)N(C)C)cc(C(O)CNC(C)(C)C)c1 (stereo not given) [Bambuterol hydrochloride],0.925 ± 0.31,0.915 ± 0.035,1,1.01 ± 0.021
CCC(COC(=O)c1cc(OC)c(OC)c(OC)c1)(c1ccccc1)N(C)C (stereo not given) [Trimebutine],0.875 ± 0.36,0.9518 ± 0.0092,0.917,1.01 ± 0.012
C[C@@H]1CN([C@H]2CC[C@](C#N)(c3ccc(F)cc3)CC2)CC[C@]1(C(=O)O)c1ccccc1 [Levocabastine hydrochloride],1.19 ± 0.32,1.06 ± 0.034,0.917,0.959 ± 0.011
C[C@]12Cc3c[nH]nc3C[C@@H]1CC[C@@H]1[C@@H]2CC[C@@]2(C)[C@H]1CC[C@]2(C)O [Stanozolol],1.31 ± 0.44,1.03 ± 0.076,0.75,1.01 ± 0.085
CN[C@@H]1C[C@@H](c2ccc(Cl)c(Cl)c2)c2ccccc21 [Indatraline hydrochloride],0.788 ± 0.28,1.04 ± 0.011,0.833,0.9756 ± 0.0089
C[C@]12CCC(=O)C(O)=C1CC[C@@H]1[C@@H]2CC[C@]2(C)C(=O)CC[C@@H]12 [Formestane],1.16 ± 0.45,0.866 ± 0.031,0.917,0.9657 ± 0.0071
C[C@@H]1C[C@@H]([C@H](O)CC2CC(=O)NC(=O)C2)C(=O)[C@@H](C)C1 [Cycloheximide],0.972 ± 0.45,0.604 ± 0.14,0.2,1.73 ± 0.19
C[C@H](N)[C@H](O)c1ccc(O)c(O)c1 [Levonordefrin],1.13 ± 0.33,1.04 ± 0.016,0.667,0.982 ± 0.012
NCCc1c[nH]c2ccc(O)cc12 [Serotonin hydrochloride],1.61 ± 1.2,0.902 ± 0.038,0.667,1.064 ± 0.007
O[C@@H]1CCCC[C@H]1N1CCC(c2ccccc2)CC1 [L(-)-vesamicol hydrochloride],1.01 ± 0.55,0.955 ± 0.032,0.917,1.01 ± 0.075
C[N+]1(C)CCCC(OC(=O)C(O)(c2ccccc2)c2ccccc2)C1 (stereo not given) [Mepenzolate bromide],1.4 ± 0.8,1.01 ± 0.011,0.727,1 ± 0.054
CC1OC(OC2/C=C/C=C/C=C/C=C/CC/C=C/C=C/[C@H](C)[C@@H](O)[C@@H](C)[C@H](C)OC(=O)CC(O)CC(O)CC(O)CCC(O)C(O)C[C@]3(O)CC(O)C(C(=O)O)C(C2)O3)C(O)C(N)C1O (stereo not given in full) [Nystatine],0.778 ± 0.16,0.994 ± 0.05,1,1.05 ± 0.053
CN1[C@@H]2C[C@@H](OC(=O)[C@H](CO)c3ccccc3)C[C@H]1[C@@H]1O[C@@H]12 [Scopolamine hydrochloride],0.986 ± 0.42,1.09 ± 0.054,0.833,0.984 ± 0.036
N[C@@H]1C[C@H]1c1ccccc1 [Tranylcypromine hydrochloride],1.03 ± 0.28,1.021 ± 0.0055,0.727,1.01 ± 0.038
O=c1[nH]c2ccccc2n1CCCN1CCC(n2c(=O)[nH]c3cc(Cl)ccc32)CC1 [Domperidone],0.857 ± 0.34,1.03 ± 0.08,0.818,0.963 ± 0.041
C[C@]12N[C@H](Cc3ccccc31)c1ccccc12 [Dizocilpine maleate],0.888 ± 0.31,1.03 ± 0.077,0.917,0.978 ± 0.071
CNC(=O)Oc1ccc2c(c1)[C@]1(C)CCN(C)[C@@H]1N2C [Eserine hemisulfate salt],1.12 ± 0.17,1 ± 0.0036,1,0.981 ± 0.013
C[N+]1(C)[C@@H]2CC[C@H]1C[C@@H](OC(=O)C(CO)c1ccccc1)C2 (stereo not given in full) [Methylatropine nitrate],1.01 ± 0.39,0.936 ± 0.028,0.917,1.06 ± 0.017
C#CCN(C)[C@H](C)Cc1ccccc1 [Selegiline hydrochloride],0.996 ± 0.51,0.969 ± 0.055,0.75,0.98 ± 0.017
C[C@@]12N[C@@H](Cc3ccccc31)c1ccccc12 [(-)-MK 801 hydrogen maleate],1.02 ± 0.29,1.034 ± 0.0098,1,1.02 ± 0.069
CCCN1C[C@H](CSC)C[C@@H]2c3cccc4[nH]cc(c34)C[C@H]21 [Pergolide mesylate],1.26 ± 0.37,1.01 ± 0.019,1,0.997 ± 0.029
COc1cc2c(c(OC)c1OC)-c1ccc(OC)c(=O)cc1[C@@H](NC(C)=O)CC2 [Colchicine],1.2 ± 0.47,0.827 ± 0.047,0.667,1.06 ± 0.044
CN[C@@H]1[C@@H](O)[C@@H](O[C@@H]2[C@@H](O)[C@H](O[C@H]3O[C@H](CN)CC[C@H]3N)[C@@H](N)C[C@H]2N)OC[C@]1(C)O.CN[C@@H]1[C@@H](O)[C@@H](O[C@@H]2[C@@H](O)[C@H](O[C@H]3O[C@H]([C@@H](C)N)CC[C@H]3N)[C@@H](N)C[C@H]2N)OC[C@]1(C)O.CN[C@@H]1[C@@H](O)[C@@H](O[C@@H]2[C@@H](O)[C@H](O[C@H]3O[C@H]([C@@H](C)NC)CC[C@H]3N)[C@@H](N)C[C@H]2N)OC[C@]1(C)O [Gentamicine sulfate],0.941 ± 0.25,1.02 ± 0.024,0.667,1.01 ± 0.029
COc1ccc(CCN)cc1OC [Homoveratrylamine],1.13 ± 0.38,0.994 ± 0.012,0.75,0.972 ± 0.021
C[N+](C)(C)CCCCCCCCCC[N+](C)(C)C [Decamethonium bromide],1.04 ± 0.55,1.01 ± 0.041,0.727,1.02 ± 0.021
Clc1ccc(C(OCCN2CCCCC2)c2ccccc2)cc1 (stereo not given) [Cloperastine hydrochloride],0.819 ± 0.35,1.04 ± 0.069,0.917,0.994 ± 0.0094

Compound,glomerular separation [1],glomerular width [2],fraction of imaged embryos annotated as normal kidney [3],pronephric angle neck segment [4]
CCn1cc(C(=O)O)c(=O)c2cc3c(cc21)OCO3 [Oxolinic acid],0.66 ± 0.37,1.06 ± 0.096,0.583,0.799 ± 0.024
CCC1(C)CC(=O)NC(=O)C1 [Bemegride],0.891 ± 0.28,0.997 ± 0.013,0.75,0.968 ± 0.027
O=C(NCNC(=O)NC1C(=O)NC(=O)N1CO)NC1C(=O)NC(=O)N1CO (stereo not given) [Imidurea],0.876 ± 0.2,1.008 ± 0.01,0.833,1.058 ± 0.0052
CC(C)c1cccc(C(C)C)c1O [Propofol],0.693 ± 0.2,1.02 ± 0.021,0.75,1.02 ± 0.14
CC(N)C(O)c1ccccc1 (stereo not given) [Phenylpropanolamine hydrochloride],0.921 ± 0.29,0.982 ± 0.054,0.917,1.07 ± 0.027
C[C@@H]1CC[C@H]2[C@@H](C)C(=O)O[C@@H]3O[C@@]4(C)CC[C@@H]1[C@]32OO4 [Artemisinin],0.996 ± 0.38,0.9517 ± 0.0011,1,1.05 ± 0.054
"CN1CCC2(C)c3cc(O)ccc3N(C)C12 (single isomer, unassigned; (-)) [(-)-Eseroline fumarate salt]",0.883 ± 0.34,1.01 ± 0.025,0.917,1.02 ± 0.043
COc1cccc(C2(O)CCCCC2CN(C)C)c1 (stereo not given) [Tramadol hydrochloride],0.728 ± 0.23,0.989 ± 0.021,0.833,0.9988 ± 0.0034
CC(O)(CS(=O)(=O)c1ccc(F)cc1)C(=O)Nc1ccc(C#N)c(C(F)(F)F)c1 (stereo not given) [Bicalutamide],1.14 ± 0.56,1.04 ± 0.023,0.75,0.971 ± 0.002
COc1ccc(CN2CCNCC2)c(OC)c1OC [Trimetazidine dihydrochloride],0.91 ± 0.3,0.96 ± 0.014,0.917,0.982 ± 0.044
CC(C)(N)Cc1ccccc1 [Phentermine hydrochloride],0.886 ± 0.21,0.981 ± 0.035,0.917,0.979 ± 0.031
C(#CCN1CCCC1)CN1CCCC1 [Tremorine dihydrochloride],1.25 ± 0.52,0.9472 ± 0.008,0.75,1.03 ± 0.015
CN1[C@@H]2CC[C@H]1C[C@@H](OC(=O)C(CO)c1ccccc1)C2 (stereo not given in full) [Atropine sulfate monohydrate],1.25 ± 0.3,1.04 ± 0.011,1,1 ± 0.063
COc1ccc(OC)c(C(O)C(C)N)c1 (stereo not given) [Methoxamine hydrochloride],0.886 ± 0.22,0.9725 ± 0.0077,0.75,0.976 ± 0.021
CC(C)N(CCC(C(N)=O)(c1ccccc1)c1ccccn1)C(C)C (stereo not given) [Disopyramide],0.9 ± 0.32,1.09 ± 0.086,0.667,1.05 ± 0.038
CC[C@@H](C(N)=O)N1CCCC1=O [Levetiracetam],0.937 ± 0.41,1.04 ± 0.041,0.917,1.011 ± 0.0044
COc1ccc(CCN2CCC(Nc3nc4ccccc4n3Cc3ccc(F)cc3)CC2)cc1 [Astemizole],2.83 ± 2.3,0.777 ± 0.12,0.333,1.01 ± 0.022
COc1ccc(Cc2nccc3cc(OC)c(OC)cc23)cc1OC [Papaverine hydrochloride],0.972 ± 0.22,1.04 ± 0.065,0.833,0.968 ± 0.018
O=C(CCCN1CCC2(CC1)C(=O)NCN2c1ccccc1)c1ccc(F)cc1 [Spiperone],1.21 ± 0.45,0.978 ± 0.02,0.833,1.06 ± 0.078
C[C@]12CCC(=O)C=C1C=C[C@@H]1[C@@H]2CC[C@@]2(C)[C@H]1CC[C@@]2(O)CCC(=O)O [Canrenoic acid potassium salt],1.07 ± 0.36,1.03 ± 0.033,0.455,0.97 ± 0.046
C=C1CC[C@@]2(O)[C@H]3Cc4ccc(O)c5c4[C@@]2(CCN3CC2CC2)[C@H]1O5 [Nalmefene hydrochloride],0.938 ± 0.31,1.016 ± 0.01,0.75,1.007 ± 0.0021
CC(C)CC(N(C)C)C1(c2ccc(Cl)cc2)CCC1 (stereo not given) [Sibutramine hydrochloride],0.986 ± 0.37,0.995 ± 0.021,0.417,1.08 ± 0.054
CC(CCc1ccccc1)NC(C)C(O)c1ccc(O)cc1 (stereo not given) [Nylidrin],0.871 ± 0.34,1.02 ± 0.035,0.917,1 ± 0.02
O=c1[nH]c2ccccc2n1C1CCN(CCCC(c2ccc(F)cc2)c2ccc(F)cc2)CC1 [Pimozide],4.46 ± 1.6,0.673 ± 0.02,0,0.976 ± 0.099
c1ccc2nc(N3CCNCC3)ccc2c1 [Quipazine dimaleate salt],1.09 ± 0.53,1.01 ± 0.04,0.75,1.022 ± 0.0046
COc1ccc(C(=O)N2CCCC2=O)cc1 [Aniracetam],0.837 ± 0.17,1.06 ± 0.052,0.75,1.02 ± 0.019
O=C(CCCN1CCC(n2c(=O)[nH]c3ccccc32)CC1)c1ccc(F)cc1 [Benperidol],1.04 ± 0.25,0.951 ± 0.034,0.917,0.992 ± 0.033
